In PubChem BioAssay AID588347 (National Center for Advancing Translational Sciences (NCATS), 2011):
The list shows a part of the results. Inconclusive results are not listed. The source made the active and inactive calls. Calls come from the whole dose curve; as a rule, active = well fitted inhibition curve with a large enough effect; inconclusive = small, poorly fitted or top-dose-only effect, or another doubt; inactive = no such curve, though single readings can be large or run the other way.

The compounds below were run against Histone acetyltransferase KAT2A (Homo sapiens) (UniProt Q92830) (assay: qHTS Assay for Inhibitors of GCN5L2: Hit confirmation). Conditions: GCN5L2 HAT, ThioGlo1 CoA fluorescence, 20 min.
Chain of Histone acetyltransferase KAT2A (Homo sapiens) (Q92830 whole entry, looked up): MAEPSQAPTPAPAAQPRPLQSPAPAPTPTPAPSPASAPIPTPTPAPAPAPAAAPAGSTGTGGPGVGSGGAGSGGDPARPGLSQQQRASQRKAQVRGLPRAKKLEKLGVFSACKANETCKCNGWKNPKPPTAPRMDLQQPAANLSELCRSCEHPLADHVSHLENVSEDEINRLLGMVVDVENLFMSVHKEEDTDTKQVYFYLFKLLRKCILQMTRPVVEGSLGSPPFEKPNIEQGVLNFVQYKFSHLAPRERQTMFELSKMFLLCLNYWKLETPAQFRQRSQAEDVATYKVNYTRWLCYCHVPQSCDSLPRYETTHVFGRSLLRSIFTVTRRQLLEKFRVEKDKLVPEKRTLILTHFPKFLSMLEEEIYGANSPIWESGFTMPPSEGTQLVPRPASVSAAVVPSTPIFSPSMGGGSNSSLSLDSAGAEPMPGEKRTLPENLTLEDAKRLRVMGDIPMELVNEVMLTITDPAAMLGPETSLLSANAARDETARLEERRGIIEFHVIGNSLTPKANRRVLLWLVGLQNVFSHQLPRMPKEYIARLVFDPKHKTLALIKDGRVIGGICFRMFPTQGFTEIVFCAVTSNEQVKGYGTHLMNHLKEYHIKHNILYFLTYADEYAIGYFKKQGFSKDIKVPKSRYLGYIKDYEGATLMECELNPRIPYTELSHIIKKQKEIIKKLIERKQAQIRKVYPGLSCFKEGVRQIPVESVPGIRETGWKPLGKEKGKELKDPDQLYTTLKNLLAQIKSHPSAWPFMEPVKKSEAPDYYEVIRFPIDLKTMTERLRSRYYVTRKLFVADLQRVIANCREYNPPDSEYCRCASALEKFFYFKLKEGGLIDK
Description: Histone acetyltransferase (HAT) enzymes transfer a […] group from acetyl-coenzyme A to the epsilon-amino group of conserved lysine residues of N-terminal histone tails. Acetylation results in charge neutralization of this positively charged amino acid, decreasing interactions with the […] backbone and making the DNA more accessible for transcription. HATs have been recognized as an emerging drug target for treatment of cancer, diabetes, asthma, chronic obstructive pulmonary disease, cardiac disease, and viral infection. Protein identified with HAT activity include the […] like 2 (GCN5L2, a.ka. Histone acetyltransferase KAT2A) which acetylates histone H3 at Lys9, 14, 18, 13, and to lesser extent histones H4 and H2B. This activates transcription of the gene by modulating chromatin structure and installing the acetyllysine recognition mark for bromodomain-containing coactivator proteins. A quantitative high throughput screen was developed to identify small molecule inhibitors. The assay is based on the principle that it measures formation of reduced CoA with the pro-fluorescent maleimide derivative ThioGlo1 that becomes fluorescent upon reaction with the free thiol of CoA. A large number of artifacts are expected in this primary screen, compounded by the assay format (fluorescent artifacts) and by the high top concentration tested for each substance. […] Yasgar, et al. Compound Management for Quantitative High-Throughput Screening. […] Inglese, et al. Quantitative high-throughput screening: a titration-based approach that efficiently identifies biological activities in large chemical libraries. […]
To each well of a 1,536w plate, 3ul of GCN5L2 (final concentration 20nM, in 50mM HEPES, 0.1mM EDTA (pH 7.5), 0.01% Tween-20 buffer) are added using a Kalypsys dispenser. […] Plates are read immediately on the ViewLux (PerkinElmer) (Ex340nm/Em540nm) for a 0 min read, incubated for 20 min at room temperature, and read again on the ViewLux with the same settings. The initial read was carried out to identify compounds that are potentially fluorescent.

Potency, active:
FC(F)(F)C1CCCN(c2nsc3ccccc23)C1 (stereo not drawn) 2.89 µM
CC1=C/C(=N\OS(=O)(=O)c2ccccc2)C=CC1=O 10.2 µM
O=c1[nH]c2ccccc2n2c(-c3ccccc3)nnc12 6.46 µM
